Source: PubChem (several laboratories)
MRP1 act = activators of MRP-1; H69AR cells + doxorubicin, viability rescue, CellTiter-Glo; 140,000 compounds, 0.61% hits; viability increase, % at 10 µM;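 active = viability gain under doxorubicin at or above a set limit, the compound median plus 3 SD, cut at about 4.7% in these data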;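 note: MRP-1 overexpressing cells given doxorubicin 25 µM after compound pretreatment; 18-22 h compound pretreatment then 72 h with doxorubicin before readout; 0% = doxorubicin-only wells and 100% = vehicle-treated cells without doxorubicin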
Mac1 fbg enh = increases human CD11b/CD18 adhesion to fibrinogen; P05107+P11215; K562 CD11b/CD18 adhesion to fibrinogen, ATPlite luminescence; activation, % at 10 µM; 93,000 compounds, 0.07% hits;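 active = 10 µM primary screen giving 50% or more activity, confirmed by 40% or more on retest at that dose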
MRP resist rev = compounds reversing MRP-mediated drug resistance; 85,000 compounds, 0.04% hits; H69AR cells + 2 uM doxorubicin, CellTiter-Glo, 72 h; AID 602; differential viability (reversal), % at 10 µM;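 active = viability drop by adding the cancer drug above about 55%, with treated viability meeting a 40% cutoff, limit read from the data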;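 note: viability without doxorubicin minus viability with 2 µM doxorubicin for each compound; larger differential means the compound sensitizes cells more to doxorubicin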
Phagocyt inh = macrophage phagocytosis inhibition | J774A.1 macrophage IgG-bead phagocytosis, imaging | inhibition, % at 5 µM | 110,000 compounds, 0.07% hits | AID 1029;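 active = inhibition above the mean of the plate negative controls plus 5 SD, cut at about 13% in these data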;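 note: phagocytic index as fraction of beads internalized from green versus red external bead signal; plate controls were DMSO negative control for no effect and cytochalasin-D positive control for full effect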
Mac1 fbg inh = blocks human CD11b/CD18 adhesion to fibrinogen; K562 CD11b/CD18 adhesion to fibrinogen, ATPlite luminescence; Mn2+ added to activate the integrin; inhibition, % at 10 µM; 93,000 compounds, 0.54% hits; AID 1497;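 active = primary inhibition of 50% or more at 10 µM, then 40% or more on retest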
FAK inh = blocks human focal adhesion kinase activity | Q05397 | biochemical FAK kinase activity assay | AID 727 | 97,000 compounds, 0.84% hits | inhibition, %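 (tested at 7 µM)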;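 note: 0% = DMSO and 100% = reference compound high control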
Target sequence (Q05397 whole entry, looked up): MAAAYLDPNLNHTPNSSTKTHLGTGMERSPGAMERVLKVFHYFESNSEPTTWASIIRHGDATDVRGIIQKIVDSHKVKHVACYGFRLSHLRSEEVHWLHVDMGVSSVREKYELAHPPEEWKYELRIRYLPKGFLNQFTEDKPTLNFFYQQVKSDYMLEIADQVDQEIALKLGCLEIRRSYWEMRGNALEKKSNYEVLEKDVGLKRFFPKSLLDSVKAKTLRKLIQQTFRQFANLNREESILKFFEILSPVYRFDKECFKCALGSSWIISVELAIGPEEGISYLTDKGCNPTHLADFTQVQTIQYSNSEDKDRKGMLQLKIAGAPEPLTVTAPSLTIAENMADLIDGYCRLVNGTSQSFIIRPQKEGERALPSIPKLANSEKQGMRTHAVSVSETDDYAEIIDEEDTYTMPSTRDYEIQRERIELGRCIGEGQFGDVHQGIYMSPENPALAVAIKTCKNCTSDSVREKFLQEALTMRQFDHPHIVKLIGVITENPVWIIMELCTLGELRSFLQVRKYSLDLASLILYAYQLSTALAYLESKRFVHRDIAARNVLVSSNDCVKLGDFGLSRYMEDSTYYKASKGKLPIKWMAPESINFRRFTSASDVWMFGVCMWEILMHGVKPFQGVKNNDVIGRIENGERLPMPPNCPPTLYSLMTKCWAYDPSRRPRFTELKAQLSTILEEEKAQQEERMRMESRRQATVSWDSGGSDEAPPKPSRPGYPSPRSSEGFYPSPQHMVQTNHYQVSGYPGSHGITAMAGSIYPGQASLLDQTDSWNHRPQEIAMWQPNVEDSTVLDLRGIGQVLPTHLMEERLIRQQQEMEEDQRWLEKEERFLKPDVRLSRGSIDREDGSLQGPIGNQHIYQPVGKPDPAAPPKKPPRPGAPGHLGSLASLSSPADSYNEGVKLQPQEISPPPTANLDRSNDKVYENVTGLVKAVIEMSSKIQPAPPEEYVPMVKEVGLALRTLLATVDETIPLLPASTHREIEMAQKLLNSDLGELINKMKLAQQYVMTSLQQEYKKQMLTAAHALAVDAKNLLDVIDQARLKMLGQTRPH
FAK inh conf = confirmation of human focal adhesion kinase (FAK) inhibitors | 750 compounds, 28% hits | inhibition, % at 7 µM | shares compounds with FAK inh | FAK kinase biochemical inhibition assay | AID 794
Starred values were filed as active, the others as inactive; . = no result given. Hits are enriched below; roughly 1.5% of the tested compounds scored in any of these assays. Cut-off read from the data, not from the text of the source, unless noted: active = inhibition above about 19%; inactive = the rest.

SMILES	MRP1 act	Mac1 fbg enh	MRP resist rev	Phagocyt inh	Mac1 fbg inh	FAK inh	FAK inh conf
O=c1c2c3c(sc2nc2sc(CN4CCOCC4)cn12)CCCC3	-0.4	-3.8	-1.4	1.8	-8.8	0.7	.
COC(=O)c1ccc(CSc2nnc(-c3ccncc3)n2Cc2ccccc2)o1	-3.0	-5.3	-19.4	-0.4	2.3	-0.4	.
Cc1ccc(-c2c3c(nc4sc(C(N)=O)c(N)c24)CCCC3)o1	-2.6	.	.	-2.6	.	.	.
COc1ccc(OC)c(S(=O)(=O)Nc2ccc(O)c(Sc3ncn[nH]3)c2)c1	-1.2	0.5	.	-4.8	13.2	11.5	.
N#Cc1c(C(F)(F)F)cc(C2CC2)[nH]c1=O	-0.4	-1.9	11.7	0.2	-7.5	.	.
Cc1cccc(C)c1OCCCCc1c(C)n[nH]c1C	-0.7	-7.2	10.8	-0.1	21.5	-0.7	.
COc1nc(N2CCOCC2)nc(-n2cccc2)n1	0.3	.	8.2	-0.3	.	2.0	.
CC(C)CN(C(=O)COC(=O)c1cc2c(s1)CCC2)C1CCS(=O)(=O)C1 (centres undefined)	-1.1	69.8	5.6	-0.7	-20.0	30.1*	8.6
O=C(NC1CCCCCCC1)c1ccc2c(c1)N(Cc1ccc(F)cc1)C(=O)CS2=O (centres undefined)	-4.9	-2.0	5.6	-0.6	-3.4	3.2	.
O=C1NC(=O)[C@@H]2C3c4ccccc4C=CN3[C@H](C(=O)c3cccs3)[C@H]12 (some centres undefined)	-1.4	-3.2	-6.1	-0.5	-8.8	20.4*	11.6
COc1cccc(-c2cn3nc4c(nc3n2)CCCC4)c1	-3.0	0.7	1.2	.	36.2	26.9*	0.3
CCCSc1nc(C)c(-c2csc(C(C#N)=C3CCCC3)n2)cc1C#N	-4.1	-5.0	14.2	1.1	31.3	28.4*	1.6
Cc1cccc(OCCNC(=O)c2cccc(Oc3ccc(C(F)(F)F)cc3[N+](=O)[O-])c2)c1	1.9	.	.	-7.8	.	.	.
CCOC(=O)C1CCN(c2nc3cc(OC)ccc3cc2C#N)CC1	1.3	3.7	12.1	1.2	10.0	19.2*	0.3
COC(=O)c1sccc1-c1ccc(C(=O)Nc2cccc(Cl)c2)o1	-0.7	.	.	.	.	26.2*	7.2
CCc1nc(SCC(=O)NNC(=O)C(C)C)c2ccccc2n1	-0.2	3.9	.	-0.8	-10.2	41.8*	18.8
COc1cccc(NS(=O)(=O)c2c(C)n(C)c(=O)n(C)c2=O)c1	-1.6	-2.1	-1.3	0.2	18.0	-0.2	.
CC(C)=CCC/C(C)=C/C=N/NC(=O)c1ccc([N+](=O)[O-])cc1	-1.2	10.5	.	-11.2	-0.1	.	.
Cc1cc2n(c1)CCn1c(C)ccc1-2	-2.7	92.9	11.4	1.2	-16.3	22.9*	17.3
Cn1c(SCC(=O)N2CCOCC2)nc(O)cc1=O	-0.6	-3.5	1.9	-1.3	-8.1	0.1	.
CCOc1cccc(CNc2ccc(O)cc2)c1OCc1ccc(Cl)cc1Cl	-5.2	-9.2	.	-2.3	46.7	29.1*	-0.5
O=C(Nc1ccccc1N1CCCCC1)c1ccco1	-2.5	.	-0.3	.	.	23.7*	9.1
CC(=O)c1sc2nc(C)cc(C)c2c1N	-0.5	1.0	.	-0.8	-6.4	20.3*	4.7
Cc1cc(C)n(-c2ccc(C)c(Cl)c2)n1	-0.6	.	.	.	.	.	.
Cc1ccc(N(CC(=O)NC2CCCC2)C(=O)c2c(C)noc2C)cc1C	-2.5	.	-10.1	.	.	-7.6	.
SMILES	MRP1 act	Mac1 fbg enh	MRP resist rev	Phagocyt inh	Mac1 fbg inh	FAK inh	FAK inh conf
CCCCC1CC(CSc2ncn[nH]2)OC1=O (centres undefined)	1.3	-1.5	2.7	-0.2	-1.6	0.6	.
Brc1ccccc1OCCCn1cnc2ccccc21	-1.1	0.0	7.2	-0.4	-15.9	4.0	.
COc1ccccc1N1CCN(CC(O)COc2ccc3c(c2)CCC3)CC1 (centres undefined)	-4.6	2.3	0.8	-0.8	-2.8	-3.4	.
CC(NCc1ccco1)C(=O)N1CCc2ccccc2C1 (centres undefined)	-1.0	0.7	8.7	.	-33.9	-2.0	.
O=C(Nc1cccc2c1[nH]c1ccccc12)C(F)(F)F	-5.7	.	-9.2	.	.	1.9	.
O=C(COc1ccccc1)NCCc1cn2ccsc2n1	-0.1	1.1	5.8	-0.1	-6.6	6.7	.
CCCc1nc2n[nH]c(N)c2c2c1CCCC2	-3.2	4.9	-11.1	-0.7	2.2	21.4*	9.7
COc1ccc2cc3cc(C(=O)NC(C)C)oc3nc2c1	-0.8	3.3	17.2	1.2	-39.9	-1.0	.
CCOC(=O)c1sc2c(c1C)C(c1cccs1)C1=C(CCCC1=O)N2 (centres undefined)	-0.1	-5.2	4.7	1.0	-4.2	23.7*	19.1*
Clc1ccc2[nH]c3c(c2c1)CCc1cn[nH]c1-3	-4.7	4.1	-30.8	3.0	-4.2	19.6*	6.9
CCn1c(SCC(=O)Nc2ccc3c(c2)c2ccccc2n3CC)nnc1-c1ccco1	-1.1	.	0.4	-1.5	.	29.7*	1.7
N=c1oc2c3c4c(cc2cc1C(=O)Nc1ccccc1)CCCN4CCC3	6.4*	28.6	.	-0.7	-5.9	29.4*	0.1
CCCCC1S/C(=N/N=C/c2ccc(OC)cc2)N(Cc2ccc(OC)cc2)C1=O (centres undefined)	5.4*	7.8	13.1	0.4	0.3	-2.1	.
O=P(O)(O)c1ccccc1OCCCCCOc1ccccc1P(=O)(O)O	-0.1	1.3	0.7	0.8	9.5	88.0*	65.8*
COC(=O)c1sc2cnccc2c1N	0.1	-7.1	-7.0	-0.8	-11.8	24.3*	5.0
CCc1c(O)cc(=O)n(-c2ccccc2)c1-c1ccccc1	-2.0	.	.	-1.7	.	.	.
O=C1NC(=S)N/C1=C/c1ccc(-c2c(Br)cc([N+](=O)[O-])cc2Br)o1	-2.5	68.0	.	0.3	48.7	35.6*	10.8
Cc1ccc2nsnc2c1S(=O)(=O)Nc1cccc2nsnc12	-1.2	-1.1	16.2	-0.8	-7.8	71.0*	47.7*
O=C(CN1C(=O)NC2(CCCc3ccccc32)C1=O)N1CCN(C(=O)c2ccco2)CC1 (centres undefined)	-1.1	-1.7	8.3	3.5	-22.4	-2.6	.
CC(=O)NCCC(=O)Nc1ccc(C)c(F)c1	-1.0	0.4	-1.6	-0.9	-44.1	0.3	.
COc1ccc(NS(=O)(=O)c2cc(NC(=O)CNC(=O)c3cccc(OC)c3)ccc2C)cc1	0.2	.	.	-4.1	.	.	.
Cc1ccc(C)c(NS(=O)(=O)c2c(C)ccc3nsnc23)c1	1.0	-1.0	17.5	0.5	11.1	3.6	.
O=c1[nH]nnc2sc3c(c12)CCCC3	-2.7	.	10.9	.	.	27.1*	12.6
Cc1ccc2c(c1)NC(=O)c1cccnc1N2	-3.2	.	.	.	.	11.6	.
CCc1nc(SCC(=O)NNC(=O)C2CCCCC2)c2ccccc2n1	-2.5	.	.	.	.	35.5*	20.2*
Nc1c(N2CCCC2)cc(Cl)c2nonc12	-2.5	4.4	-11.3	-0.9	-1.5	39.9*	-1.2
CCC(=O)n1nc(-c2ccccc2)nc1SCC(=O)Nc1ccc(C)cc1	-3.3	.	.	.	.	1.7	.
Cc1nn(-c2ccccc2)c(Cl)c1C(=O)Nc1nnc(C2CCCCC2)s1	-3.2	.	-24.4	.	.	1.4	.
c1nc(N2CCOCC2)c2c3c(sc2n1)CCCC3	-1.5	-3.3	-17.9	-0.5	-7.2	28.3*	-1.0
CNc1cccccc1=S	-0.9	-2.7	-1.8	2.6	-11.0	43.6*	0.8
